# Test results reported in the supplement of paper PMC6555819.
# Assays:
# Assay in all cases: PBM binding z-score (relative to random genomic background probes); higher = stronger binding; sequences stand for … in GC…GCGATTGACAGCGTAGAATGAAGG
# [1] = tested on: FXR:RXRa (NR concentration 270 nM, RXRa partner concentration 90 nM)
# Summary of the method: (§1)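 For binding z-scores, the reference was random background probes on custom Agilent 4×180K protein-binding microarrays. These arrays were incubated 1 h with ligand-free nuclear receptor dimers in PBS pH 7.4, 2% milk, 0.02% Triton X-100, 1 mM DTT, 0.2 mg/mL BSA and 0.4 mg/ml salmon testes DNA. Fluorescence was scanned after antibody detection of each partner (one per run) and regression-normalized.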
# [2] = tested on: LXRa:RXRa (NR concentration 270 nM, RXRa partner concentration 90 nM)
# Summary of the method: as §1
# [3] = tested on: LXRa homodimer (NR concentration 270 nM)
# Summary of the method: as §1
# [4] = tested on: LXRb:RXRa (NR concentration 270 nM, RXRa partner concentration 90 nM)
# Summary of the method: as §1
# [5] = tested on: LXRb homodimer (NR concentration 270 nM)
# Summary of the method: as §1
# [6] = tested on: PPARa:RXRa (NR concentration 270 nM, RXRa partner concentration 90 nM)
# Summary of the method: as §1
# [7] = tested on: PPARg:RXRa (NR concentration 180 nM, RXRa partner concentration 90 nM)
# Summary of the method: as §1
# [8] = tested on: PPARg:RXRa 270nM:90nM, anti-RXR (NR concentration 270 nM, RXRa partner concentration 90 nM)
# Summary of the method: as §1
# [9] = tested on: PPARg:RXRa 30nM:10nM, anti-RXR (NR concentration 30 nM, RXRa partner concentration 10 nM)
# Summary of the method: as §1
# [10] = tested on: PPARg:RXRa 90nM:30nM, anti-RXR (NR concentration 90 nM, RXRa partner concentration 30 nM)
# Summary of the method: as §1
Sequence,PBM binding z-score [1],PBM binding z-score [2],PBM binding z-score [3],PBM binding z-score [4],PBM binding z-score [5],PBM binding z-score [6],PBM binding z-score [7],PBM binding z-score [8],PBM binding z-score [9],PBM binding z-score [10]
TCGAGTAGGCTAGTCGGGGCATTCAGCCAACATA,-0.433,-0.611,-0.763,-0.579,-1.53,-0.209,-0.351,0.0773,0.911,0.101
ACAGACACGTGATGAAGGTAACTCAGGCTATCAT,0.135,0.0254,-0.272,0.133,-0.0548,-0.111,0.787,-0.012,0.0893,-0.0553
GCATATAGGTAATACAAGGTGAAAGACCGATTGT,1.32,2.31,0.0608,0.571,-0.236,1.46,1.65,1.57,0.368,0.978
TCTCGGAGGACACGCAGGTCAGAGCTTTCCAGAG,0.587,0.453,-0.198,0.321,-1.1,1.22,-0.00527,0.98,1.99,1.12
CTTGAAAGGTCGGTTGAGGTGAGTATACGGATAA,3.64,2.28,-0.0492,2.52,-0.354,3.43,0.512,1.27,0.216,0.942
TGAATGAGGTTACAAGATCAGGGAACGTTGCAAA,1.8,1.28,-0.302,1.34,-0.31,3.09,2.14,2.54,1.05,1.65
ATCTCTAGGTAAAGATAGTTCAGTGTATGCAAAT,0.705,4.16,0.797,0.893,0.581,1.05,0.827,0.452,0.59,0.44
CCTGCTAGCTCAATGGTCAGCTAAAGCAGCTCGC,-0.674,-0.624,-0.571,-0.457,-0.691,-0.408,-0.805,-0.234,-0.854,-0.539
ATCGAATGGTCGACGAGGTGAGTATACACCGTTT,-0.323,-0.552,-0.816,-0.341,-0.342,-0.212,0.744,-0.273,0.119,-0.347
CGACCAAGGTCAATGCTAGGTCAGTGAAAGCATT,6.54,5.4,1.97,3.95,0.214,4.99,3.99,4.62,1.63,3.37
ACAGACAGGTGAGTGAAGGTTACTCAGCTGGACG,0.506,0.708,-0.297,-0.125,-0.739,0.764,0.848,0.505,-0.0853,0.0538
ACTAGCAGGCCAGGGGTCACTCAAGATTAGTCCG,4.12,3.93,0.488,4.47,0.258,5.04,6.84,6.37,4.58,6.76
TCATACAGGTAAAGGTGAAAGTCGAACGATATGA,1.17,1.57,0.0169,1.44,0.312,3.08,2.39,3.81,4.26,4.38
GAAACGAGGGCATTCGAGTTGATAGCATGGCGAT,1.71,2.15,-0.383,0.442,-0.542,2.05,1.35,1.32,0.0683,0.829
ATCTCTAGGTAAAGATAGTTCCGTGAATGCAAAT,0.0722,-0.0482,0.14,-0.171,0.352,0.22,0.326,0.273,0.172,0.366
AGAATGAGGTTAGTAAGATCAGGGAATTGCGGTC,0.169,0.283,-0.393,0.342,-0.18,1.6,1.07,1.06,0.16,0.634
TAGCCTAGGTCAATCAGGGGCCAGTATAGAAAGC,3.77,2.77,0.313,2.59,0.0516,3.34,2.24,2.28,0.674,1.76
CGTCCAAGGTCGAGGTCAGTGAAAGAGACTCGAA,4.56,3.15,0.186,2.74,-0.695,4.31,2.53,3.25,0.231,1.81
CCTCAGAGGACAACAGGAGGTCAGAGCTGCCAGA,1.05,2.25,2.4,1.34,-0.195,2.09,0.662,0.51,-0.374,-0.163
CCGACTGGGGCAAGGTTACGATAACGCACAGCCA,0.216,0.654,-0.354,0.677,-1.27,2.06,2.79,3.25,0.969,2.5
AATACAGGGGCACTAGGCCAGAGTAGGTACGAAT,-0.0916,0.117,-0.197,0.693,-0.000441,1.5,2.84,2.51,0.512,1.26
TCTAGTTGGTCACGGAGGTCACGCACGACGGGTA,3.96,4.14,2.94,3.75,0.74,4.54,4.03,4.7,3.7,4.38
GCTAGCAGGCCATTTGGGGCACTCAATGACGGGC,-0.254,-0.719,-0.424,-0.753,-0.89,-0.000395,0.377,-0.278,-0.304,-0.0904
CAAGCTAGGTCACAGAGGTCAAAGTCCGTGCGTA,7.59,6.83,7.42,6.28,1.9,5.99,6.86,6.52,3.68,5.83
CCGAGTAGGTTATGGGGCATTCAGGCAACGGTGA,0.255,0.351,-0.0528,0.508,-0.322,2.11,3.48,4.31,2.03,3.91

Sequence,PBM binding z-score [1],PBM binding z-score [2],PBM binding z-score [3],PBM binding z-score [4],PBM binding z-score [5],PBM binding z-score [6],PBM binding z-score [7],PBM binding z-score [8],PBM binding z-score [9],PBM binding z-score [10]
ATATGTAGGTTACATCCGGGTTATTCAGGCTATG,0.937,3.18,0.529,1.71,0.53,3.59,5.15,4.27,2,3.64
ACTCGGAGGACAAAGGTCAGAGCGACGCCAGTGA,4.14,4.3,1.14,3.61,0.216,4.97,7.85,6.9,5.06,7.27
AGAACGAGGGCAATGATTTGATAGCACGGGTGGC,0.321,0.43,-0.337,0.168,-0.65,1.41,1.57,0.787,0.29,0.557
CCTCGGAGGACAACAGGGGGTCAGAGCTGCCAGA,1.81,2.48,0.582,3.99,2.09,3.22,1.09,1.92,-0.264,1.13
CGTCCAAGTTCAAAGGTCAGTGAAGAGATGACGG,6.81,5.86,2.94,4.98,1.4,5.95,6.58,6.54,4.28,6.22
ATACCAAGATGATCGTGAGGTCGTTGATACTAAC,1.11,0.576,0.456,0.892,0.0732,0.598,0.48,-0.158,0.129,-0.00184
TCTCTTAGTTGAAGGGCAACCGACGAGTCCGTTT,0.776,1.01,0.193,0.945,0.697,1.06,-0.252,2.02,3.7,3.13
ATATGTAGGTTACATCCGGCTCATTCAGGCTATG,0.486,2.28,0.223,1.13,0.756,3.04,4.81,3.99,1.57,3.14
TCGAGTAGGTTACCAACGGGGCATTCAGCTTTCT,0.106,1.75,-0.787,0.579,-1.13,1.15,0.374,1.13,1.03,0.692
CGACCTAGGTCATTGACAGGACAGTGAATAGTAA,5.8,4.01,0.717,2.75,0.226,4.18,3.67,3.24,0.782,2.01
CCTAGTTGGTCAAGGTCAAACACGCTATAGGTAC,5.04,4.62,3.57,4.52,1.24,4.81,3.13,3.93,1.16,3.04
TCGACTAGGTTAGTCGGGGCATTCAGCCAACATA,-0.0811,-0.0624,-0.672,-0.0911,-0.943,0.668,0.144,1.05,1.49,1.12
CGTCCAAGGTCAGAGAGGTCAGTGCATGCCGAGT,5.87,4.93,3.33,4.41,0.554,4.76,3.48,4.37,0.807,2.76
TGTGAAAGTTCAAAGGTAACGTAAGTATCCACAC,6.55,5.73,4.61,4.36,2.11,5.49,6.77,6.84,4.1,6.25
GCTGCTAGGTCAACTGATGGTCTGCTAAAGCTCG,3.83,2.66,-0.135,1.8,0.0375,3.45,2.31,2.78,0.103,1.81
TCATATAGGTATAAGGTGAAAGTCGGTGTGGTAA,1.55,1.21,0.319,1.37,0.352,3.14,3.92,5.38,5.06,5.68
ATCTCTAGGAAAGACTCAGTTCAGTGAAGAACGC,0.193,0.324,0.437,0.164,0.531,-0.385,-0.00135,-0.209,-0.24,-0.119
CTAGAAAGGTCGGTTGAGGTGAGTATACGGATAA,3.11,1.64,-0.0561,1.64,-0.0428,2.6,0.509,1.1,0.117,0.585
CGAACTAGGTCAGAACAGGATAGTGAAGGATGAT,1.16,0.877,-0.252,0.463,-0.465,3.33,5.21,4.24,1.75,3.34
CGGCCAAGGTCAGAGAGGTCAGTGAATGCCGAGT,6.02,5.04,2.26,4.41,-0.527,4.79,3.72,4.34,0.655,2.75
TCTTGTAGATCAAGCAGGTTCAGAAAGCCTGAGT,0.0146,0.179,-0.177,0.301,-0.777,0.691,-0.504,1.16,2.45,1.72
TCTAATTGGTCAAAGGTCACACACTCGAAATGCG,6.13,5.81,4.4,5.53,2.67,6.59,10.7,9.75,10.1,12
AGAACGAGGGCAATGAGTTGCTAGCACGGGTGGC,0.0307,-0.027,-0.614,-0.476,-0.767,1.23,1.05,0.875,-0.288,0.214
TCTTGTAGAACAATAGAGGTTAAGAAAGTGCGCT,0.656,2.99,0.526,1.58,-0.26,1.92,0.287,1.7,2.64,2.2
